Source: PubChem
The list is not random: actives were taken first. Their share in the collection is about 1.2%.
Y pestis TopoI: blocks Yersinia pestis topoisomerase I activity; Y. pestis Topo-I cleavage product accumulation, plate reader; activity, % at 10 µM; actives 0.064% (n = 360,000); AID 504884; in the data active means activity above about 50%, passing the limit was not always enough; inconclusive means no clear call, values can overlap the other calls
PfHsp40 rescue: rescue of PfHsp40-mediated yeast toxicity; S. cerevisiae expressing PfHsp40, growth rescue, ATP luminescence; growth rescue, % at 12.5 µM; actives 0.68% (n = 340,000); AID 504582; in the data active means growth rescue above about 28%, passing the limit was not always enough; inconclusive means no clear call, values can overlap the other calls;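 further: yeast W303a lacking pdr1 and pdr3 grown in galactose medium; growth measured after three days at 30 °C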
Vc quorum ag: inducers of Vibrio cholerae quorum light production without autoinducers; V. cholerae BH1578 lux reporter, luminescence, 6 h; activation, % at 18.7 µM; actives 0.16% (n = 350,000); in the data active means activation mostly above about 9.7%, no sharp cut-off; inconclusive means no clear call, values can overlap the other calls; inactive means mostly below about 3.7%
VHR inh abs: blocks human VHR1 dual specificity phosphatase; P51452; recombinant VHR phosphatase, pNPP absorbance; inhibition, % at 13.3 µM; actives 0.52% (n = 290,000); AID 1654; in the data active means inhibition above about 50%
Target sequence (P51452 whole entry, looked up): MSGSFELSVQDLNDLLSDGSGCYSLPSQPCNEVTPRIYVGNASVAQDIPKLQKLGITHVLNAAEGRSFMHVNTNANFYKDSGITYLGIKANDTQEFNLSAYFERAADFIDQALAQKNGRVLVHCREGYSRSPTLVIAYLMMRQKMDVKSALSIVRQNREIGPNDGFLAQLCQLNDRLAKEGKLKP
Mtb BioA inh: BioA (M. tuberculosis) enzyme inhibition | purified M. tuberculosis BioA enzyme, plate reader | inhibition, % at 9.99 µM | actives 0.096% (n = 360,000); in the data active means inhibition above about 40%; inconclusive means no clear call, values can overlap the other calls
TcdB inh: TcdB glycohydrolase inhibition | P18177 | TcdB glycohydrolase enzymatic assay, plate reader | inhibition, % at 9.99 µM | actives 0.24% (n = 350,000); in the data active means inhibition above about 10%
A number is an active result; – = inactive; ? = inconclusive; · = no result shown.

SMILES | Y pestis TopoI | PfHsp40 rescue | Vc quorum ag | VHR inh abs | Mtb BioA inh | TcdB inh
Cc1ccc(-c2csc3ncnc(N4CCN(S(=O)(=O)c5cccs5)CC4)c23)cc1 | – | 122.4 | – | · | – | ·
O=C(CNC(=O)c1[nH]cnc1C(=O)N[C@@H](Cc1ccccc1)C(=O)OCc1ccccc1)OCc1ccccc1 | – | – | – | – | – | –
O=C(c1c(F)cccc1F)N(Cc1ccccn1)C1CCCC1 | – | – | – | – | – | –
O=C(CCNC(=O)c1ccc(Cl)cc1)NCCC1=CCCCC1 | – | – | – | · | · | –
COc1ccc(-n2sc3ccccc3c2=O)cc1 | – | · | – | · | – | –
O=C(CCN1CCCO1)N1CCCC(N2CCN(c3ccccc3F)CC2)C1 (stereo not drawn) | – | – | – | – | – | –
CCc1ccc(OCC(=O)NNC(=S)NC(=O)C2CC2)c(Br)c1 | – | 48 | – | – | – | –
CCn1c(C)nc2cc(C(=O)N/N=C/c3ccc(OC)c(O)c3)ccc21 | – | – | – | – | · | 10.8
COc1cccc(OCC(=O)Nc2cc(NC(=O)COc3cccc(OC)c3)cc(C(=O)O)c2)c1 | – | – | 41.9 | – | – | –
CCCCCCCCN1[C@@H](CC(=O)O)c2cc(C(F)(F)F)ccc2S1(=O)=O | – | – | – | · | – | –
COCCCC1CCN(C(=O)C2CCC(=O)N(CC3CCCCC3)C2)CC1 (stereo not drawn) | – | – | – | – | – | –
CCOc1ccc2nc(N3CCCC(C(=O)NC4CCCC4)C3)sc2c1 (stereo not drawn) | – | – | – | 53 | – | –
O=C(O)c1ccc(N/N=C/C(Br)=C/c2ccccc2)cc1 | – | 183 | – | – | – | –
Cc1nc(-c2nc(-c3c(C(=O)NNC(=O)Nc4cccc(Cl)c4)noc3C)cs2)cs1 | – | – | – | – | – | –
CC(C)CC#Cc1ccc([C@H]2[C@H]3CN(S(=O)(=O)c4cccc(F)c4)CC(=O)N3[C@H]2CO)cc1 | · | · | · | · | · | –
CCn1c(SCC(=O)NCc2ccccc2)nc2nc3c(cc2c1=O)CCCC3 | – | – | – | 53 | · | –
Cn1c(N)c(C(=O)COC(=O)CCCN2C(=O)c3ccccc3C2=O)c(=O)n(C)c1=O | – | – | – | – | – | ·
CCOC(=O)c1c(C)nn(-c2ncccc2NC(=O)NC(C)C)c1C | – | – | – | – | – | –
CSc1cccc(NC(=O)CCc2ccccc2)c1 | – | – | – | – | · | 11
C=CCNC(=O)c1n[nH]c2c1CC(C(C)(C)CC)CC2 (stereo not drawn) | – | 96 | – | · | – | –
CN1C=CC(=CC=C2C=CC(=O)C=C2)C=C1 | – | – | – | – | – | 27
CCCCCCC/C=N/Nc1nnc(Cc2ccccc2)c(=O)[nH]1 | – | – | – | 53 | · | –
CCCN(C)C[C@@H]1OCCCC[C@@H](C)Oc2ccc(NC(=O)Nc3ccc4c(c3)OCO4)cc2C(=O)N([C@H](C)CO)C[C@H]1C | · | · | · | · | – | –
CCn1c(=O)n(CC)c2cc(N3CCCC3)c(NC(=O)c3ccc(F)cc3)cc21 | – | – | – | – | – | –
O=C(c1oc(=O)c2ccccc2c1-c1ccccc1)N1CCC(O)CC1 | – | – | – | – | – | –
SMILES | Y pestis TopoI | PfHsp40 rescue | Vc quorum ag | VHR inh abs | Mtb BioA inh | TcdB inh
S=C(NCCc1ccccc1)N/N=C/c1ccc(Cl)cc1 | – | – | – | – | · | –
CCCCOC(=O)n1c(=O)oc2ccc(S(=O)(=O)N3CCCCC3)cc21 | – | – | – | – | – | –
Cc1noc(C)c1NC(=O)N(C)C[C@@H]1OCCCC[C@H](C)Oc2ccc(NS(=O)(=O)c3cn(C)cn3)cc2C(=O)N([C@H](C)CO)C[C@@H]1C | · | · | · | · | – | ·
COc1ccc(NC(=O)NNC(=O)c2cc3occc3n2C)c(OC)c1 | – | – | – | 51 | – | –
CC(C)c1ccc(NC(=O)CSc2nnc(OC(=O)N(C)C)n2C2CC2)cc1 | – | – | – | – | – | –
Cc1ccnc(NC(=O)c2ccc(NC(=O)CC3SC(N4CCCC4)=NC3=O)cc2)c1 (stereo not drawn) | – | – | – | · | · | –
Cc1ccc(C)c(-n2sc3ccc(F)cc3c2=O)c1 | – | – | – | · | – | –
COc1ccccc1/C=N/NC(=O)CC(=O)NCc1ccccc1 | – | – | – | – | – | 11
COC(=O)c1ccc(C2/C(=C(/O)c3ccc(Cl)cc3)C(=O)C(=O)N2C2CCS(=O)(=O)C2)cc1 (stereo not drawn) | – | – | – | – | · | –
Clc1ccc(-c2csc(-c3cccnc3)n2)s1 | – | 29.4 | – | – | – | –
CCOC(=O)COc1ccccc1/C=C\[N+](=O)[O-] | – | 71.4 | – | – | · | ·
O=C(Cc1cccs1)Nc1ccc(N2CCOCC2)cc1 | – | 35 | – | – | – | –
Cc1cc2nc(C)n(CCCN)c2cc1C | – | – | – | 51 | – | ·
CCn1c(C)nc2cc(C(=O)N/N=C/c3ccc(O)cc3)ccc21 | – | – | – | – | · | 13.8
COc1ccc2c(c1)OC[C@H]1[C@H]2N2C(=O)c3cc(OC)ccc3NC(=O)[C@@]2(C)[C@H]1c1ccccc1 | – | 117 | – | · | – | –
C/C(CC(=O)Nc1ccc([N+](=O)[O-])cc1)=N/NC(=O)C1C2CCCCC21 (stereo not drawn) | – | – | – | – | – | –
CCOC(=O)c1c(-c2ccccc2)nc2cc(C)ccn12 | – | – | – | – | – | ·
CCCNC(=O)c1ccc2c(=O)c(O)c(-c3ccc(Cl)c([N+](=O)[O-])c3)[nH]c2c1 | – | 210 | – | – | – | –
O=C(COc1ccc(CNC[C@H]2O[C@@H](n3ccc(=O)[nH]c3=O)[C@H](O)[C@@H]2O)cc1)Nc1nccs1 | · | · | · | · | – | –
CCOC(=O)c1sc(-c2cccc(C(F)(F)F)c2)nc1O | – | – | – | – | · | –
O=Nc1c(O)c2ccccc2c2ccccc12 | – | – | – | · | – | –
O=C(NCc1ccccn1)C(=O)NCC1OCCN1S(=O)(=O)c1ccc([N+](=O)[O-])cc1 (stereo not drawn) | – | 106.8 | – | – | – | –
Cc1ccc(OCC(=O)NCCC2=CCCCC2)cc1 | – | – | – | – | – | ·
CCNC(=O)[C@H]1[C@H](CO)[C@H]2Cn3c(ccc(-c4ccc(F)cc4)c3=O)[C@@H]1N2C(C)=O | · | · | · | · | – | –
COC(=O)C1=C(c2ccc(F)cc2OCc2ccccc2)C[C@@H]2CC[C@H]1N2C(=O)NCCOc1ccccc1 | – | – | – | · | – | 10.3
O=C(NCCc1ccccc1)c1ccc(CS(=O)Cc2ccc(Cl)cc2)o1 (stereo not drawn) | – | – | – | – | – | –
O=c1nc(-c2ccccc2)c2cc(SC(F)F)ccc2[nH]1 | – | – | – | 53 | – | –
COc1ccccc1NC(=O)N[C@H]1CC[C@H](CCn2cc(C3(O)CCCC3)nn2)O[C@H]1CO | · | · | · | · | – | –
Cc1ccc(NC2CCCN(C(=O)CN3C(=O)CSC3=O)C2)cc1C (stereo not drawn) | – | – | – | 53.3 | – | –
CC(=O)O[C@H]1[C@@H](O)[C@H](O)[C@H](Oc2c(O)c(C)c3c4c2[C@@H](C)CC[C@@H]4[C@@H](C)C[C@H]3C=C(C)C)O[C@H]1C | – | 125 | – | · | – | –
